Screening results as filed in PubChem BioAssay.
Hits are enriched below; roughly 4.7% of the tested compounds scored in any of these assays.
HSF1 inhib = HSF1 inhibition. activity change, negative = inhibition, % at 7.5 µM (by protocol). NIH3T3-HGL HSE-luciferase, MG132-induced, luminescence 8 h; stronger effect = lower value. 300,000 compounds, 0.77% hits;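 active = more than half of replicate wells show activity change below -50%, luminescence cut by over half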;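 also: luciferase reports HSF-1 transcriptional activity via heat shock element; 0% = median of DMSO wells and -100% = zero luminescence signal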
TROY signal inh = inhibitors of TROY-dependent NF-kB signaling | Q293 LMP1-TROYcd NF-kB luciferase reporter, 4 h | AID 1347056 | inhibition, % at 10 µM | 360,000 compounds, 0.98% hits;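 active = compounds whose plate-normalised and pattern-corrected inhibition of the luciferase reporter signal at the single screening dose is 50% or more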
TWEAK-Fn14 inh = inhibitors of TWEAK-Fn14 interaction signaling | TWEAK-stimulated Fn14 reporter cells, luciferase luminescence, 8 h | inhibition, % at 10 µM | 360,000 compounds, 2% hits | AID 1159606; in the data active = inhibition above about 50%
EBV LMP1 NFkB = Epstein-Barr LMP1 NF-kappaB reporter inhibition; LMP1-induced NF-kappaB luciferase reporter cells, luminescence; inhibition, % at 12.5 µM; 350,000 compounds, 0.69% hits; AID 504558; in the data active = inhibition above about 41%;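 also: 0% = neutral control wells and 100% = reference inhibitor control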
HSF-1 act = increases HSF-1 driven luciferase reporter signal; NIH3T3-HGL HSF-1 luciferase reporter, MG132, 8 h; 100% = twice DMSO control signal; 300,000 compounds, 1.7% hits; activation, % at 9 µM; AID 504408;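 active = mean replicate activation of at least 50% with a set share of replicates each reaching 50%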;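 also: 0% = median of the neutral control wells and 100% = twice that signal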
HSP90 inh = blocks HSP90-mediated luciferase refolding in reticulocyte lysate; inhibition, % at 5.6 µM; AID 1789; 290,000 compounds, 0.91% hits; Rabbit reticulocyte lysate, luciferase refolding luminescence, 3 h;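 active = inhibition above the screen-wide mean plus 3 SD, computed separately per campaign, cut at about 16% in these data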;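 also: 0% = DMSO wells and 100% = 60 µM geldanamycin wells; inhibitors lower the luminescence because luciferase stays unfolded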
An asterisk follows results filed as active; ? = inconclusive; . = not tested or not shown.

SMILES | HSF1 inhib | TROY signal inh | TWEAK-Fn14 inh | EBV LMP1 NFkB | HSF-1 act | HSP90 inh
COc1ccccc1C(=O)NCC(=O)OCC(=O)c1cccc2ccccc12 | 19 | -18 | -14 | 6 | 60* | .
Cc1ccc(S(=O)(=O)N2C[C@@H](C)[C@]3(C2)[C@H](O)[C@H](OC(=O)Nc2cccs2)C[C@H]2C(=O)N(c4ccccc4)C(=O)[C@H]23)cc1 | . | 19 | 22 | -31 | . | .
COCCNC(=O)C1CCCN(C(=O)c2ccc3sccc3c2)CC1 (stereo not given) | . | -11 | 7 | . | . | .
O=C(CN(c1cccc(Br)c1)S(=O)(=O)c1ccccc1)N/N=C/c1cc([N+](=O)[O-])ccc1O | 1 | 52* | -15 | -1 | -2 | .
CCC1(O)C(=O)OCc2c1cc1n(c2=O)Cc2cc3cc(O)ccc3nc2-1 (stereo not given) | . | 76* | 70* | 86* | . | .
O=C1CC(c2ccc(Cl)c([N+](=O)[O-])c2)c2ccc3ccccc3c2N1 (stereo not given) | -65* | 31 | 2 | 5 | -72 | 2
Cc1ccc(S(=O)(=O)N(C)c2ccc(OC(C)C(=O)N(C)c3ccccc3)cc2)cc1 (stereo not given) | . | -5 | 20 | -2 | . | .
O=C(N/N=C/c1cn(-c2ccccc2)nc1-c1ccc2c(c1)OCCO2)c1ccncc1 | 53 | -32 | -18 | -15 | 107* | 0
O=C(O)CSc1nnnn1-c1ccc2c(c1)OCCO2 | 23 | -9 | 0 | 1 | 70* | 5
Cc1c(C(=O)Nc2ccc(Nc3ccccc3)cc2)cccc1[N+](=O)[O-] | 5 | 18 | 2 | -24 | 14 | 1
C#CCNC(=O)C[C@@H]1C[C@@]2(C(=O)OC)CCCCC=C2N(CCCCCCCC)C1=O | . | -6 | 5 | . | . | .
COCCNC(=O)C[C@@H]1C[C@H]2c3cc(NC(=O)Nc4ccc(F)cc4)ccc3O[C@H]2[C@H](CO)O1 | . | -9 | 2 | -5 | . | .
CC(C)N1C(=O)CCC1C(=O)N1CCN(c2ccc(F)cc2)CC1 (stereo not given) | 2 | 17 | -9 | 1 | 10 | -9
O=C(c1ccc([N+](=O)[O-])cc1)N1CCN(c2ncc(Br)cn2)CC1 | -76* | 6 | -1 | 7 | -82 | -4
C=CCSC1=Nc2sccc2C2=NC(=O)CN12 | -75* | -13 | -7 | -15 | -81 | -2
Fc1ccc(-c2noc(-c3ccc4c(c3)CCO4)n2)cc1 | -5 | 15 | 61* | -12 | 15 | -1
CCCNC(=O)c1nnsc1S(=O)(=O)c1ccc(Cl)cc1 | . | 73* | 70* | ? | . | -3
Cc1nc(N2CCCCC2)[nH]c(=O)c1CN(C)N=O | . | -20 | -16 | -20 | . | .
CCCNC(=O)c1cc(C2CCCN(C(=O)c3ccc4ccccc4c3)C2)on1 (stereo not given) | . | 0 | -1 | . | . | .
CCc1cccc(C)c1NC(=O)COC(=O)Cc1ccccc1 | . | -1 | 3 | -3 | . | .
O=S(=O)(Nc1ccc(O)c2ccccc12)c1cccs1 | 7 | 28 | 82* | -1 | 27 | 8
O=[N+]([O-])c1cnc2ccccc2c1 | -12 | -3 | 0 | -3 | -13 | 4
Cc1cc(-c2ccc(C)c(S(=O)(=O)NCCC(C)N3CCCCCC3)c2)on1 (stereo not given) | -67* | 2 | -4 | -15 | -73 | 1
Cc1ccc(C(=O)/C=C/c2ccc(-c3ccc(C)cc3)o2)cc1 | 27 | -9 | 24 | -15 | 56* | -5
O=C([C@H]1O[C@@H](n2ccc(=O)[nH]c2=O)[C@H](O)[C@@H]1O)N(CCC1=CCCCC1)CC1CC1 | . | -4 | -4 | . | . | .
SMILES | HSF1 inhib | TROY signal inh | TWEAK-Fn14 inh | EBV LMP1 NFkB | HSF-1 act | HSP90 inh
Cn1cc(C(=O)c2ccc(Cl)cc2Cl)cc1C(=O)N/N=C(\N)COc1ccc(Cl)cc1 | 6 | 44 | -10 | -10 | -11 | -3
CCOc1ccc(NS(=O)(=O)c2cnc(Cl)c(Cl)c2)cc1 | 21 | 29 | 53* | 5 | 38 | 2
CCOC(=O)c1[nH]c(C)c(C(=O)Nc2ccc(F)cc2)c1C | 25 | 7 | 9 | 2 | 57* | -2
CC1C(c2ccccc2)OCCN1C(=S)Nc1ccc(S(=O)(=O)N2CCCCC2)cc1 (stereo not given) | . | 9 | 43 | -2 | . | .
OCc1ccc(-c2nn(Cc3ccccc3)c3ccccc23)o1 | 7 | 9 | 6 | 93* | 11 | .
Cc1cc(=O)[nH]c(NCc2ccccc2)n1 | 10 | 2 | -24 | 0 | 33 | 16*
Cc1cccc(-c2cc(NC=O)c3ncc(-c4cccc(C(=O)N(C)C)c4)n3c2)c1 | . | 5 | 16 | . | . | .
NC(=O)c1ncn([C@@H]2O[C@H](CO)[C@@H](O)[C@H]2O)n1 | 1 | 1 | -11 | 63* | -1 | 4
CCc1cccc(N=c2c([N+](=O)[O-])nn(-c3ccc(Cl)cc3)n2O)c1 | -4 | -27 | -1 | 7 | 12 | 4
CCN(C(=O)c1ccc(NC(=O)C2CCCCC2C(=O)O)cc1)c1ccccc1 (stereo not given) | . | 5 | -10 | 4 | . | .
CSc1nc2ccc(N3C(=O)C4CCCCC4C3=O)cc2s1 (stereo not given) | 7 | -36 | 107* | -9 | 16 | 2
CC1(Oc2cccc(F)c2)CCN(Cc2ccc(-c3ccccn3)cc2)C1 (stereo not given) | . | -3 | -9 | . | . | .
CC(=O)c1cccc(NC(=O)c2cccc3c(-c4cccc(C(N)=O)c4)coc23)c1 | . | 64* | 83* | . | . | .
CC1(C)C[C@H]2C3=CCC4[C@@]5(C)CC[C@H](O[C@@H]6O[C@H](C(=O)O)[C@@H](O)[C@H](O)[C@H]6O)[C@@](C)(CO)C5CC[C@@]4(C)[C@]3(C)C[C@H](O)[C@@]2(CO)[C@@H](O)[C@@H]1O (stereo not given in full) | . | 57* | 5 | 6 | . | .
CCc1c(C)sc(NC(=O)c2cccs2)c1C#N | 7 | -47 | -16 | -8 | 2 | -6
COC(=O)[C@]1(Sc2ccc(OC)cc2)CC(=O)N[C@@H]1c1ccccc1 | . | -3 | 2 | . | . | .
Cc1ccc(Nc2nc(NCc3ccco3)c3ccccc3n2)cc1 | 11 | 70* | 85* | -11 | 2 | 4
COc1cc(C23CCCN(CCC(C(C)(C)C)C2)C32OCCO2)cc(OC)c1OC (stereo not given) | . | 7 | 6 | . | . | .
CCCCN(CC)c1nc(N)c2c(N)nc(OCC)cc2c1C#N | 22 | 6 | 15 | -2 | 57* | 3
Cc1cc(N2CCOCC2)c2c(N)c(Br)cc(C)c2n1 | -12 | 19 | 13 | 63* | -27 | 3
Nc1nnnn1/N=C/C=C/c1ccccc1 | 5 | -30 | -21 | -19 | 7 | -4
c1ccc(CSc2ncnc3c2cnn3-c2ccccc2)cc1 | -59* | -35 | -22 | -8 | -68 | 0
NS(=O)(=O)c1ccc(CCNCC#Cc2ccccc2)cc1 | -71* | -10 | -4 | 5 | -76 | -1
